From PubChem BioAssay (NCATS)
Records with an inconclusive call do not appear. The source made the active and inactive calls. Unless noted, calls come from the whole dose curve; as a rule, active = well fitted cell-killing curve with a large enough effect; inconclusive = small, poorly fitted or top-dose-only effect; inactive = flat fitted curve, though single readings scatter.

What was measured:
[1] = Cell Viability - LYMP2-007 (AID 979);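 note: cells exposed to compound for 24 h before reading; 0% = DMSO only and the negative end = 92 µM tetraoctylammonium bromide; nearly all actives have a fitted effect of over 60% in size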
Method in brief: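 Human lymphoblastoid cells (2500/well) were plated in complete medium, incubated 5 hr at 37 C, then exposed to compounds for 24 hr at 37 C. Intracellular ATP was read by CellTiter-Glo luminescence after 30 min at room temperature; AC50 from Hill fits.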

[2] = Cell Viability - LYMP2-008 (AID 980); note: % is set by controls: 0 for no effect and ±100 for the full control effect; nearly all actives have a fitted effect of over 60% in size
Method in brief: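 Human lymphoblastoid cells (2500/well) were plated, held 5 hr at 37 C, then exposed to compounds for 24 hr at 37 C in complete medium. Intracellular ATP was read by CellTiter-Glo luminescence; AC50 from Hill-fitted concentration-response.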

[3] = Cell Viability - LYMP2-010 (AID 981); note: % is set by controls: 0 for no effect and ±100 for the full control effect; nearly all actives have a fitted effect of over 55% in size
Method in brief: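 Human lymphoblastoid LYMP2-010 cells (2500/well) were preincubated 5 hr at 37 C, then exposed to compounds for 24 hr at 37 C in complete medium. Intracellular ATP was measured by CellTiter-Glo luminescence after 30 min at room temperature; AC50 from Hill-fitted concentration-response.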

[4] = Cell Viability - LYMP2-014 (AID 983);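 note: series mostly up to about 92 µM; plate controls were DMSO only for no effect and 92 µM tetraoctylammonium bromide for full effect; nearly all actives have a fitted effect of over 50% in size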
Method in brief: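 Human lymphoblastoid cells (2500/well) were pre-incubated 5 hr at 37 C, then exposed to compounds in complete medium for 24 hr at 37 C. Intracellular ATP was read by CellTiter-Glo luminescence after 30 min at room temperature; AC50 from Hill fits.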

[5] = Cell Viability - LYMP2-016 (AID 984); note: % is set by controls: 0 for no effect and ±100 for the full control effect; nearly all actives have a fitted effect of over 55% in size
Method in brief: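 Cells were seeded at 2500 per well and rested 5 hr before a 24 hr compound exposure at 37 C. Viability was then gauged as cellular ATP by luciferase luminescence, with AC50 values fitted to the Hill equation.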

[6] = Cell Viability - LYMP2-018 (AID 985);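 note: plate controls were DMSO only for no effect and tetraoctylammonium bromide at 92 µM for full effect; nearly all actives have a fitted effect of over 50% in size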
Method in brief: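 Human lymphoblastoid cells (2500/well) were pre-incubated 5 hr at 37 C, then exposed to compounds for 24 hr at 37 C in complete medium. Viability was read as intracellular ATP by CellTiter-Glo luminescence; AC50 values came from Hill-equation fits.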

[7] = Cell Viability - LYMP2-020 (AID 986);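 note: series mostly up to about 92 µM; plate controls were DMSO only for no effect and tetraoctylammonium bromide at 92 µM for full effect; nearly all actives have a fitted effect of over 55% in size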
Method in brief: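 Human lymphoblastoid cells, 2500/well, were pre-incubated 5 hr at 37 C, then exposed to compounds for 24 hr at 37 C in complete medium. Intracellular ATP was read by CellTiter-Glo luminescence, and AC50 was derived by Hill fitting of concentration-response data.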

[8] = Cell Viability - LYMP2-022 (AID 987);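 note: 0% = DMSO alone and full effect = tetraoctylammonium bromide at 92 µM; nearly all actives have a fitted effect of over 55% in size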
Method in brief: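 Human lymphoblastoid cells, 2500/well, preincubated 5 hr at 37 C, then exposed to compounds over a concentration range for 24 hr at 37 C in complete medium. Viability read as intracellular ATP by CellTiter-Glo luminescence after 30 min at room temperature; AC50 from Hill fits.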

[9] = Cell Viability - LYMP2-024 (AID 988);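 note: plate controls were DMSO only for no effect and 92 µM tetraoctylammonium bromide for full effect; nearly all actives have a fitted effect of over 60% in size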
Method in brief: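 Human lymphoblastoid cells (2500/well) in complete medium were preincubated 5 hr at 37 C, then exposed to compounds for 24 hr at 37 C. Intracellular ATP was read by CellTiter-Glo luminescence; AC50 from Hill-equation fits of concentration-response data.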

[10] = Cell Viability - LYMP2-026 (AID 989); note: % is set by controls: 0 for no effect and ±100 for the full control effect; nearly all actives have a fitted effect of over 50% in size
Method in brief: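 Human lymphoblastoid cells (2500/well) in complete medium were preincubated 5 hr at 37 C, then exposed to compounds for 24 hr at 37 C. Cellular ATP was read by CellTiter-Glo luminescence; AC50 from Hill-equation fits of concentration-response data.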

[11] = Cell Viability - LYMP1-002 - Assay at 24 hr (AID 993); note: % is set by controls: 0 for no effect and ±100 for the full control effect
Method in brief: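 Human lymphoblastoid LYMP1-002 cells, 2500/well in complete medium, were treated with compounds for 24 h at 37 C; intracellular ATP was read by CellTiter-Glo luminescence. AC50 values came from Hill-equation fits of qHTS concentration-response data.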

[12] = Cell Viability - LYMP1-002 - Assay at 40 hr (AID 994);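 note: 0% = DMSO only and full inhibition = 92 µM tetraoctylammonium bromide; nearly all actives have a fitted effect of over 60% in size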
Method in brief: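 Human lymphoblastoid cells, 2500/well in complete medium, were preincubated 5 hr at 37 C, then exposed to compounds for 40 hr at 37 C. Intracellular ATP was read by CellTiter-Glo luminescence after 30 min at room temperature; AC50 from Hill-equation fits.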

[13] = qHTS Assay for Identification of Small Molecule Inducers of Hypoxia Response (AID 2120; active = well fitted curve in the direction sought with a large enough effect in the signal ratio, with a control signal flat, not every such curve was filed as active; the % refers to the signal ratio; note: 0% is about no effect)
Method in brief: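 HRE-beta-lactamase reporter in CellSensor HRE-bla ME-180 cells, 2500 cells/well in Opti-MEM with 0.5% dialyzed FBS; compounds tested as titration series, 17 h at 37 degrees C. CCF4 substrate 2.5 h at room temperature; AC50 from 460/530 nm ratio.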

[14] = biological target: Estrogen receptor (Homo sapiens) (UniProt P03372); assay: qHTS assay for small molecule antagonists of estrogen receptor alpha signaling (AID 588513; active = well fitted curve in the direction sought with a large enough effect in the signal ratio, with a control signal flat, not every such curve was filed as active; the % refers to the signal ratio; note: % is set by controls: 0 for no effect and ±100 for the full control effect)
Method in brief: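 Fluorescence from CCF4 substrate after 2 h at room temperature gave reporter activity; cells had been exposed to compound and 0.5nM 17-beta-estradiol for 18 h at 37 C. Hill-equation fitting yielded IC50 and maximal response.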

[15] = biological target: Estrogen receptor (Homo sapiens) (UniProt P03372); assay: qHTS assay for small molecule agonists of estrogen receptor alpha signaling (AID 588514; calls by dose curve;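 note: 0% = vehicle only and 100% = reference agonist; nearly all actives have a fitted effect of over 70% in size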)
Method in brief: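 ER-alpha-UAS-bla GripTite HEK 293 cells in medium with 2% charcoal/dextran-treated FBS were treated with compound titrations at 37 C for 18 hrs; beta-lactamase reporter read by CCF4 fluorescence after 2 hrs at RT.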

[16] = biological target: Bile acid receptor (Homo sapiens) (UniProt Q96RI1); assay: qHTS assay for small molecule antagonists of farnesoid X receptor signaling (AID 588526; calls by dose curve; note: % is set by controls: 0 for no effect and ±100 for the full control effect)
Method in brief: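 Antagonist mode: titrated compounds tested against chenodeoxycholic acid stimulation (normalized to 50 uM CDCA and DMSO) in GeneBLAzer HEK293T cells for 16 h. Beta-lactamase read by CCF4 fluorescence; IC50 from Hill fits.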

[17] = biological target: Bile acid receptor (Homo sapiens) (UniProt Q96RI1); assay: qHTS assay for small molecule agonists of farnesoid X receptor signaling (AID 588527; calls by dose curve;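 note: series mostly up to about 77 µM; 0% = vehicle basal and 100% = reference agonist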); details: HEK293T FXR-UAS-bla, beta-lactamase ratio, 16 h; stronger effect = higher value
Method in brief: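 FXR-UAS-bla HEK293T, 10% dialyzed FBS; cpds up to 92 uM titration, 16 h 37 C; CCF4 dye 2 h RT; fluorescence. Normalized to chenodeoxycholic acid 100 uM (100%) and DMSO (0%); Hill fit gives EC50, efficacy.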

[18] = biological target: Glucocorticoid receptor (Homo sapiens) (UniProt P04150); assay: qHTS assay for small molecule antagonists of glucocorticoid receptor signaling (AID 588533; active = well fitted inhibition curve with a large enough effect in the signal ratio, with a control signal flat, not every such curve was filed as active; the % refers to the signal ratio; note: % is set by controls: 0 for no effect and ±100 for the full control effect)
Method in brief: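 Antagonist-mode qHTS: compound titrations added to GRE-bla HeLa cells, then dexamethasone 2 nM final; 18 h, 37 C. CCF4 FRET fluorescence normalized to dexamethasone and DMSO; IC50 from Hill fit.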

[19] = biological target: Peroxisome proliferator-activated receptor delta (Homo sapiens) (UniProt Q03181); assay: qHTS assay for small molecule agonists of peroxisome proliferator-activated receptor delta signaling (AID 588534; calls by dose curve;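 note: 0% = DMSO basal wells and 100% = positive control agonist at 10 µM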)
Method in brief: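 Cell-based beta-lactamase reporter assay run in agonist mode: cells seeded and incubated 5 hrs at 37 C, compounds added and incubated 18 hrs at 37 C. CCF4 dye fluorescence read after 2 hrs at RT; EC50 and efficacy from Hill fits.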

[20] = qHTS assay for small molecule antagonists of peroxisome proliferator-activated receptor delta signaling (AID 588535); details: HEK293T PPARd-UAS-bla, beta-lactamase FRET ratio, 18 h; 460 nm channel;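 note: cells co-treated with a PPAR-delta agonist as stimulator during compound exposure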
Method in brief: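 Cells were seeded at 4000 per well in assay medium containing 2% charcoal/dextran FBS and held 5 hrs at 37 C. Compounds were then added for 18 hrs. CCF4 substrate was applied for 2 hrs at room temperature before fluorescence reading.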

[21] = biological target: Peroxisome proliferator-activated receptor gamma (Homo sapiens) (UniProt P37231); assay: qHTS assay for small molecule agonists of peroxisome proliferator-activated receptor gamma signaling (AID 588536; active = well fitted curve in the direction sought with a large enough effect in the signal ratio, with a control signal flat, not every such curve was filed as active; the % refers to the signal ratio;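 note: 0% = DMSO basal wells and 100% = rosiglitazone at 2 µM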)
Method in brief: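 PPAR-gamma-UAS-bla HEK293 cells in medium with 1% charcoal/dextran-treated FBS were exposed to compounds for 16 h at 37 C. Beta-lactamase activity was read with CCF4 substrate (405 nm excitation, 460/530 nm emission).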

[22] = biological target: Vitamin D3 receptor (Homo sapiens) (UniProt P11473); assay: qHTS assay for small molecule antagonists of vitamin D receptor signaling (AID 588541; calls by dose curve)
Method in brief: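 VDR-UAS-bla HEK293T cells in 2% charcoal-stripped FBS were stimulated with 1-alpha,25-dihydroxyvitamin D3 (3 nM final) plus compound for 16 h at 37 C. The beta-lactamase CCF4 readout was normalized to 50 nM agonist and DMSO, and Hill fits gave IC50.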

Sequence of Bile acid receptor (Homo sapiens) (Q96RI1 whole entry, looked up): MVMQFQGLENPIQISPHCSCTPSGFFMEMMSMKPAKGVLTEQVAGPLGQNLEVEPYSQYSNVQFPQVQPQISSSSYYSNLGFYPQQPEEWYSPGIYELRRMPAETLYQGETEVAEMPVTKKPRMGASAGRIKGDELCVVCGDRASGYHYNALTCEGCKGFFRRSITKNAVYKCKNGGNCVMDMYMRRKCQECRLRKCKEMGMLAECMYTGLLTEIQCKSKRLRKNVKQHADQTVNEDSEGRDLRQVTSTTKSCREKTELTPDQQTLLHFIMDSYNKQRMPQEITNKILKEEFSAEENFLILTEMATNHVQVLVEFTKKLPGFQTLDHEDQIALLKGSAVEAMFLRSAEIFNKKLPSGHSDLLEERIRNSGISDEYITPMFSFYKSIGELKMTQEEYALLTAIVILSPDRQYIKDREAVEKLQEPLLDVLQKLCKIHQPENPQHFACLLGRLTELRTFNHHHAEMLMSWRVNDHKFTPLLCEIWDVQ
Sequence of Estrogen receptor (Homo sapiens) (P03372 whole entry, looked up): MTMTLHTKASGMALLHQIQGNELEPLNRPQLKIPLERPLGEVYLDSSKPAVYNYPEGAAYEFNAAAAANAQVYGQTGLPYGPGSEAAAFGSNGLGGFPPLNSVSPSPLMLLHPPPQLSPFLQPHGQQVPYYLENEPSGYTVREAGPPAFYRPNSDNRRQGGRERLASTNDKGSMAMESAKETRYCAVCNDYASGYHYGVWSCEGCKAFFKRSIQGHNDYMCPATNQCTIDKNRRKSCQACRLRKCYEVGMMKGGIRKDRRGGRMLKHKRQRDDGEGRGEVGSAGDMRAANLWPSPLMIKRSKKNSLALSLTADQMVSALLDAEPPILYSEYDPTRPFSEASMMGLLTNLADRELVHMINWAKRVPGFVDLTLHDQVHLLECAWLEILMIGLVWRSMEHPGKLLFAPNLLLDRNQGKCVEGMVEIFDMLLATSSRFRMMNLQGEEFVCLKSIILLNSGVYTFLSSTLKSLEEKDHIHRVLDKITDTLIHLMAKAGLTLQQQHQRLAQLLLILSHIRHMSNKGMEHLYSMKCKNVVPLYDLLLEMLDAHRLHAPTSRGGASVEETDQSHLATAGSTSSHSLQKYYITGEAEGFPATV
Sequence of Vitamin D3 receptor (Homo sapiens) (P11473 whole entry, looked up): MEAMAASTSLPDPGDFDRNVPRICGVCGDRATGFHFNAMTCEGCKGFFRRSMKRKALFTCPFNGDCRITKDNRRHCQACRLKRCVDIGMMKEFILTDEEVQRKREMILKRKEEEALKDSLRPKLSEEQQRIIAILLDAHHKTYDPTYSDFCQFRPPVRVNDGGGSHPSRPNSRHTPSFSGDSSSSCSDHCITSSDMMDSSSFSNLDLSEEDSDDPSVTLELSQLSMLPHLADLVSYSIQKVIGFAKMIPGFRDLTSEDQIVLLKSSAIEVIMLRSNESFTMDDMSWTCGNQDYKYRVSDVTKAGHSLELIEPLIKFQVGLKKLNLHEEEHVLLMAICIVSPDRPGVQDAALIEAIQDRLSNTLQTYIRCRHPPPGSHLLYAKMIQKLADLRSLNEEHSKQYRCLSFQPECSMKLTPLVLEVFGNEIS
Sequence of Glucocorticoid receptor (Homo sapiens) (P04150 whole entry, looked up): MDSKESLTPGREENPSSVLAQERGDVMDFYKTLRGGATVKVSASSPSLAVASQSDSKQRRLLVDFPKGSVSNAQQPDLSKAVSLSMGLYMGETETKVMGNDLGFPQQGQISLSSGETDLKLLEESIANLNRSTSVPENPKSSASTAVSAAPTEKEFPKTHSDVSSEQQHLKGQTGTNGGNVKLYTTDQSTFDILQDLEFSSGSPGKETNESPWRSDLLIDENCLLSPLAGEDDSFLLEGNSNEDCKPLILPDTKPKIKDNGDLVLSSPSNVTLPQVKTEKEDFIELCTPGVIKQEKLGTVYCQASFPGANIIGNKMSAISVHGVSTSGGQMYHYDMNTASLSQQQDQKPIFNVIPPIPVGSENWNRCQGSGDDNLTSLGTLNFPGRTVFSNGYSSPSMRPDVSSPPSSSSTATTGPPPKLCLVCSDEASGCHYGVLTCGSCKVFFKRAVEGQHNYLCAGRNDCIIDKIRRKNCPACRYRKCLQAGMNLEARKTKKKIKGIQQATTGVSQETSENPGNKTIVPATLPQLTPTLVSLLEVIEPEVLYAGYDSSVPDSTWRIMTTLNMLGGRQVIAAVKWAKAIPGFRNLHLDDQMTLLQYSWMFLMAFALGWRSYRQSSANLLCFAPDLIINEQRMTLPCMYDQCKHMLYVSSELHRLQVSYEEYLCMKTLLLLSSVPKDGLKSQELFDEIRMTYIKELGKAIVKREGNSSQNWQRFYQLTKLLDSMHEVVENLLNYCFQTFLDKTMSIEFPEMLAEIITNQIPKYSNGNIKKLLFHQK
Sequence of Peroxisome proliferator-activated receptor delta (Homo sapiens) (Q03181 whole entry, looked up): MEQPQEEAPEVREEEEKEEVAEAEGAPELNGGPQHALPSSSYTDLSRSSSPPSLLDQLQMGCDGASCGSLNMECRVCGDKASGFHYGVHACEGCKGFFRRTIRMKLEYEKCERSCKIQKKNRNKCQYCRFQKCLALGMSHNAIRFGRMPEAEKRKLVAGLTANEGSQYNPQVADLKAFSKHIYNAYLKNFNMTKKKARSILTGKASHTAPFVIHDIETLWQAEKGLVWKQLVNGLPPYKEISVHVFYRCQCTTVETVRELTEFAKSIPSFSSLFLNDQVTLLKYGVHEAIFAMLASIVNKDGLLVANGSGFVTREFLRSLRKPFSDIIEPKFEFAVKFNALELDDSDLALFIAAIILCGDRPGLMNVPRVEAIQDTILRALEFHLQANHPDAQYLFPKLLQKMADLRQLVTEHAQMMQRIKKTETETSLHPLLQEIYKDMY
Sequence of Peroxisome proliferator-activated receptor gamma (Homo sapiens) (P37231 whole entry, looked up): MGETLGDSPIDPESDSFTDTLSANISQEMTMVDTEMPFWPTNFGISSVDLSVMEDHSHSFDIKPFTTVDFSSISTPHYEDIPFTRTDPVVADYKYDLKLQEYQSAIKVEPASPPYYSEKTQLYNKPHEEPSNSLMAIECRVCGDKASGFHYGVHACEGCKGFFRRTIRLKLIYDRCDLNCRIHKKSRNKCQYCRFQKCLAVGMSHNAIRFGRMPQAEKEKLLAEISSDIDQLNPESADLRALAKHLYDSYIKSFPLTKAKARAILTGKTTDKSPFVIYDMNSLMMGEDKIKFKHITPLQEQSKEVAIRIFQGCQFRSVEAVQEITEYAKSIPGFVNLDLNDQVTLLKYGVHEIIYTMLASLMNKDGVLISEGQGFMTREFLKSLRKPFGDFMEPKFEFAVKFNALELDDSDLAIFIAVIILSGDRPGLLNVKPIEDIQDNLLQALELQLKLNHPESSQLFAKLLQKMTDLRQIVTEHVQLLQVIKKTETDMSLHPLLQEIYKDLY

CC(Cl)Cl
2.53%: max response [20]
inactive: Potency [1] | Potency [2] | Potency [3] | Potency [4] | Potency [5] | Potency [6] | Potency [7] | Potency [8] | Potency [9] | Potency [10] | Potency [11] | Potency [12] | outcome [13] | Potency [14] | Potency [15] | outcome [16] | activation [17] -0.0258% | Potency [18] | outcome [19] | outcome [21] | outcome [22]
